This excerpt belongs to a sample that is enriched for hits.
Pf apPOL inh – Pf-apPOL DNA polymerase inhibition; Recombinant Pf-apPOL, molecular beacon fluorescence, 1.5 h; inhibition, % at 10 µM; 210,000 compounds, 0.25% hits
mHTT CaM bind – inhibitors of human mutant huntingtin-calmodulin interaction; P42858; AlphaScreen His-mHTT/GST-CaM binding, luminescence; inhibition, % at 15 µM; 190,000 compounds, 3.6% hits; AID 1671202;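 also: 0% = both proteins with DMSO and 100% = one protein alone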
Active calls of the source: *; i = inactive; . = no result shown; ! = a repeat was not active. Rule as the data show it: active = inhibition above about 50%; inactive = the rest.

SMILES	Pf apPOL inh	mHTT CaM bind
CCCC1CCC2(CC1)CC[C@H]2OC(=O)Nc1ccc2c(c1)OCO2 (stereo partly specified)	-7	44
C=CCNC(=O)C(=O)Nc1cc(OC)ccc1OC	-7	-4
N#CC1=C(N)OC(C2CC2)=C(n2cnc([N+](=O)[O-])n2)C1c1ccccc1 (stereo unspecified)	-5	17
CCOc1ccccc1NC(=O)N1CCc2nc(-c3ccc(Cl)cc3)ncc2C1	-4	-7
COc1ccc(C2=N/C(=C/c3cccc(OC)c3OC)C(=O)O2)cc1	-2	-2
COc1ccc(OC)c(Nc2nc(-c3ccncc3)cs2)c1	-10	6
C=CSc1sc(Cl)c(N2CCOCC2)c1[N+](=O)[O-]	0	34
O=c1cc2oc3cc(O)c(O)cc3c(-c3ccccc3O)c-2cc1O	i	85*
O=C(NNC(=O)c1cc2cc(Br)ccc2oc1=O)c1ccc(O)cc1O	73*	54*
C[C@@]12CCC=C[C@H]1[C@H](c1ccc3ccccc3c1Br)N(Cc1ccccc1)C2=O	3	94*
O=C(NCc1ccc(F)cc1)C1CCc2sc(C(=O)N3CCCCC3)cc2C1 (stereo unspecified)	-5	-4
CN1CC=C2C(C#N)=C(N)C(C#N)(C#N)C(c3ccccc3)C2C1 (stereo unspecified)	0	4
O=C1CCCc2occ(-c3ccc([N+](=O)[O-])cc3)c21	-3	9
CCCN1C(=O)Cc2cc(C(=O)N3CCN(c4cccc(C)c4)CC3)ccc21	-5	49
O=C(Nc1ccc(C(F)(F)F)cc1)C1c2ccccc2C(=O)N2CCc3ccccc3C12 (stereo unspecified)	-12	4
COc1cc2c(cc1OC)C(COc1cccc(C(F)(F)F)c1)N(C(=O)C1CC1)CC2 (stereo unspecified)	-6	95*
COC(CNC(=O)c1cnn2c(C)c(Cc3cccc(Cl)c3)c(C)nc12)OC	-9	61*
COc1ccc(-c2nc(COc3ccccc3F)no2)cc1	-1	-30
O=C(CN1CCN(c2ccc(F)cc2)CC1)Nc1cccnc1Cl	0	0
COc1ccc(NC(=O)c2c(-c3c(Cl)cccc3Cl)noc2C)c([N+](=O)[O-])c1	11	53*
CCC(=O)NCc1csc(C2CCCN(C(=O)c3c(F)cccc3F)C2)n1 (stereo unspecified)	-1	4
O=C(COc1ccc(Cl)cc1)Nc1nnc(Cc2cccs2)o1	-64	78*
Cc1ccc(C)c(CN2C(=O)NC3(CCN(C(=O)Cc4ccc(Cl)cc4)CC3)C2=O)c1	-4	58*
CCOc1ccccc1CN1CCc2nc(Nc3ccc(F)cc3)ncc2C1	-2	0
O=C(NCc1ccco1)C1CN(C(=O)c2cccs2)CC12CCCCC2 (stereo unspecified)	4	15
SMILES	Pf apPOL inh	mHTT CaM bind
Cn1nc(-c2nnc(-c3ccccc3F)o2)c2c1CCN(C(=O)c1cccc(F)c1)C2	-3	11
CCOc1ccccc1C(=O)N1CCCC(c2n[nH]c(CCOC)n2)C1 (stereo unspecified)	4	7
O=C1C(=O)N(c2cccnc2)C(c2ccccc2[N+](=O)[O-])C1=C(O)c1ccc(Cl)cc1 (stereo unspecified)	-218	88*
COc1ccc(N=C2NC(=O)S/C2=C\c2ccc(N(C)C)cc2)cc1	-49	17
CC[C@@H]1C(c2cccc(Cl)c2)=NN(c2ccc(Br)cc2)[C@H]1C(=O)N1CCOC1=O	6	95*
O=C1NC(=O)C(=Cc2cccn2-c2ccccc2)C(=O)N1	0	7
O=C1C=C(c2ccc(Cl)cc2)C(=O)N1c1ccccc1Cl	-3	62*
CC(=O)Nc1nc(C)c(-c2csc(Nc3ccc(N(C)C)cc3)n2)s1	-4	96*
Oc1ccc(Br)cc1C=Nc1ccccc1F	0	-2
O=C(O)CC1Nc2ccccc2NC1=O (stereo unspecified)	2	4
COc1cccc(C2CC(c3cccc(OC)c3OC)n3ncnc3N2)c1 (stereo unspecified)	2	2
CCc1ccc(S(=O)(=O)N2CCC(CN3CCC(C)CC3)CC2)cc1	-3	-9
O=C(Nc1nnc(C2CC(=O)N(c3ccccc3)C2)o1)c1ccc(Br)cc1 (stereo unspecified)	-1	15
Cc1nc(CC(=O)NC2CCc3[nH]c4ccc(Cl)cc4c3C2)c(C)s1 (stereo unspecified)	-1	99*
Cc1noc(C)c1NC(=O)c1cc(C)n(C(F)F)n1	.	-3
CC(C)(C)CC(C)(C)c1ccc(OCC(O)CN2CCCC2)cc1 (stereo unspecified)	-6	100*
C=CCOc1c(Br)cc(C2C3=C(CCCC3=O)NC3=C2C(=O)CCC3)cc1OCC	1	26
CCCN(CCC)CCNS(=O)(=O)c1cc(Br)cc2c1N(C(C)=O)CC2	-1	-4
O=S(=O)(c1ccc(Br)cc1)N1CCC(c2noc(-c3ccccc3)n2)CC1	-3	-3
COc1ccc(C(=O)CC2(O)C(=O)N(Cc3ccc(Cl)cc3)c3ccccc32)cc1[N+](=O)[O-] (stereo unspecified)	-8	100*
O=C(NCc1ccccc1)N1CCC2(CC1)Nc1ccccc1-n1cccc12	-2	71*
COc1ccc(C(=O)Nc2ccccc2C(=O)Nc2ccccc2C(=O)O)cc1	-7	84*
COc1cccc(C(=O)N2CCCN(C3CCN(Cc4ccc(F)cc4)C3=O)CC2)c1 (stereo unspecified)	3	26
Cc1ccc(NC(=O)CSc2ccc(Nc3ccc(C)cc3)nn2)cc1	15	4
CC(Oc1ccccc1)C(=O)Nc1ccc(NC(=O)c2ccco2)cc1 (stereo unspecified)	-1	-2
SMILES	Pf apPOL inh	mHTT CaM bind
COc1cccc(-c2nnc(NC(=O)c3ccc(S(=O)(=O)N4COCC4(C)C)cc3)o2)c1	-5	22
COc1ccccc1N1CCN(C(=O)Nc2ccccc2)C(C)C1=O (stereo unspecified)	-7	-3
CCCc1nc(-c2c(C)cc(C)nc2NC(=O)c2ccc(F)cc2)no1	1	3
Cc1cc2c(cc1C)NC(CC(=O)Nc1ccc(N3CCOCC3)cc1)C(=O)N2 (stereo unspecified)	0	57*!
COc1ccccc1/C=C1/C(=O)N(c2ccc(Cl)c(Cl)c2)N=C1C	-2	-2
CC(C)C(=O)N1N=C(c2ccc([N+](=O)[O-])cc2)CC1(O)C(F)(F)F (stereo unspecified)	-3	0
O=C(NCC1CCN(c2ncccn2)CC1)Nc1ccccc1Cl	-6	-7
CC1(C)C(C=C(Cl)Cl)C1C(=O)Nc1ccccc1C(F)(F)F (stereo unspecified)	-1	-20
Cc1ccnc(Nc2ccc(NCCNC(=O)c3c(F)cccc3F)nn2)c1	-6	100*
CC(C)c1ccc(S(=O)(=O)N=C2C=CC(=O)c3ccccc32)cc1	11	67*
O=c1c(-c2ccc(O)cc2)coc2cc(O)cc(O)c12	-2	.
COc1cccc(CN2CCc3nc(N4CCN(C)CC4)ncc3C2)c1	-3	29
O=c1oc2ccc(Cl)cc2n1CNc1ccccc1F	63*	3
O=C(c1cccc(F)c1)N1CCCC1c1ccccc1F (stereo unspecified)	-6	-8
Oc1cccc(CN2CCN(C/C=C/c3ccccc3)CC2)c1	-5	2
CCc1ccc(C2(O)CC(C(F)(F)F)=NN2C(=O)c2ccc([N+](=O)[O-])cc2)cc1 (stereo unspecified)	8	81*
O=C1c2ccc(-c3nc4cc(Cl)ccc4c(=O)o3)cc2C(=O)N1c1cccc([N+](=O)[O-])c1	-9	1
COc1ccc(C2=C/C(=C\c3ccc([N+](=O)[O-])o3)C(=O)O2)cc1	-2	13
